A number with no mark means an inactive call. Calls come from the whole dose curve; as a rule, active = well fitted curve in the direction sought with a large enough effect; inactive = no such curve, though single readings can be large or run the other way.
Biological target: Alpha-galactosidase A (Homo sapiens) (UniProt P06280)
Experiment: Counterscreen for Glucocerebrosidase Inhibitors: qHTS Assay for Human alpha-Galactosidase at pH 4.5 (AID 992); note: 0% is about no effect
Details: purified enzyme, fluorogenic substrate; series mostly up to 76.9 µM; activity change, negative = inhibition: at the top concentration
Excerpt: NIH Chemical Genomics Center [NCGC]
NIH Molecular Libraries Screening Centers Network [MLSCN]
PI Name: Zheng, Wei [NIH]
Alpha-galactosidase is a homodimeric glycoprotein that hydrolyzes the terminal alpha-galactosyl moieties from glycolipids and glycoproteins. Deficiency of this enzyme results in Fabry Disease with progressive accumulation of globotriaosylceramide and other glycosphingolipids in vascular endothelial cells that causes renal failure, myocardial infarction and stroke, and premature death in patients. It has reported that the improper folding and trafficking of alpha-galactosidase resulted from the genetic mutations may account for a significant numbers of Fabry patients. […] We optimized this alpha-galactosidase assay in 1536-well plate format for identifying the novel small molecule inhibitors with the structures other than the sugar analogs in order to develop the new pharmacological chaperones.
NCGC Assay Protocol Summary:
This is a fluorogenic enzyme assay with 4-Methylumbelliferyl alpha-D-galactopyranoside as the substrate and human […] as the enzyme preparation. Upon the hydrolysis of this fluorogenic substrate, the resulting product, […]. 4-Methyllumbelliferone, can be excited at 365 nm and emits at 440 nm which can be detected by a standard fluorescence plate reader. Data were normalized to the controls for basal activity (without enzyme) and 100% activity (with enzyme). In the AC50 values were determined from concentration-response data modeled with the standard Hill equation.
Assay buffer: 50 mM citric acid, 0.005% Tween-20, pH 4.5. (pH 4.5 is an optimal condition for this enzyme assay)
1536-well assay protocol for the human alpha-galactosidase:
(1) Add 2 ul/well of enzyme (2 nM final)
(2) Add 23 nL compounds in DMSO solution. The final titration was 0.7 nM to 77 uM.
(3) Add 1 ul of substrate (80 uM final)
(4) Incubate at room temperature for 20 min.
(5) Add 2 ul stop solution (1M NaOH and 1M Glycine mixture, pH 10)
(6) Detect the assay plate in a ViewLux plate reader (PerkinElmer) with Ex=365 nm and Em=440nm.
Keywords: Alpha-galactosidase, Fabry Disease, pharmacological chaperone, chaperone therapy, high throughput screening, alpha-galactosidase inhibitor, MLSMR, MLSCN, NIH Roadmap, qHTS and NCGC

Chain of Alpha-galactosidase A (Homo sapiens) (P06280 whole entry, looked up): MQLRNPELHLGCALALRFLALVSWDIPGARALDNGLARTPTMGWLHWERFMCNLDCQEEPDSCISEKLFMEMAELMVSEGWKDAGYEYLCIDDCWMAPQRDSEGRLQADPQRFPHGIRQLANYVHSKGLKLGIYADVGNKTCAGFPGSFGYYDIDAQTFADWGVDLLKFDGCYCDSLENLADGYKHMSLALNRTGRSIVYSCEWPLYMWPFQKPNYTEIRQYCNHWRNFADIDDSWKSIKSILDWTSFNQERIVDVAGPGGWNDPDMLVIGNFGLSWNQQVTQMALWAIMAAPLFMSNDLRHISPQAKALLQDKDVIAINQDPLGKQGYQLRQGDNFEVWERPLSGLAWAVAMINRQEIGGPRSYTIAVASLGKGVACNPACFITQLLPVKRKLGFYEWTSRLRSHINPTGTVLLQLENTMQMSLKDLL

Compound | activity change, negative = inhibition [%]
CNCC[C@H](Oc1ccccc1OC)c1ccccc1 | 3.6
Fc1cccc(/C=N\N=C/c2cccc(F)c2)c1 | 0.479
COCCOC(=O)C1=C(C)NC(C)=C(C(=O)OC(C)C)[C@@H]1c1cccc([N+](=O)[O-])c1 | -7.42
Cc1ccc(/C(=C/CN2CCCC2)c2ccccn2)cc1 | -2.94
COc1ccc2c(c1)c(CC(=O)N1CCOCC1)c(C)n2C(=O)c1ccc(Cl)cc1 | -1.19
CC(C)=CCC/C(C)=C/CC/C(C)=C/CSc1ccccc1C(=O)O | -0.647
COc1ccccc1N1CCN(C[C@@H](O)COc2cccc3ccccc23)CC1 | -12.4
Cc1cccc([C@@H]2CN(C)CCc3c2cc(O)c(O)c3Cl)c1 | -0.671
CCCCCCCCCCCCC/C=C\[C@@H](O)[C@@H](N)CO | -3.92
C=C[C@H](N)CCC(=O)O | 0.969
C#C[C@]1(O)CC[C@H]2[C@H]3CCC4=Cc5oncc5C[C@]4(C)[C@@H]3CC[C@]21C | 0.596
N[C@@H]1CCN(O)C1=O | -1.74
O=C1N=C(O)CN1/N=C\c1ccc(-c2ccc([N+](=O)[O-])cc2)o1 | -4.26
CC#CCOC(=O)c1c(C)nc2sc3c(c2c1N)CC[C@@H](O)C3 | -0.925
CCn1ccnc1C[C@@H]1COc2ccccc2O1 | -2.73
C[C@@H]([C@H](O)c1ccc(O)cc1)N1CCC(Cc2ccccc2)CC1 | -2.64
CCCn1c(=O)c2[nH]c(-c3ccc(OCC(=O)Nc4ccc(C#N)cc4)cc3)nc2n(CCC)c1=O | 2.34
N#C/C(=C\c1ccc(O)c(O)c1)C(=O)Nc1ccccc1 | -3.37
CCN(Cc1ccncc1)C(=O)[C@@H](CO)c1ccccc1 | -3.18
O=C(NCCNC[C@@H](O)COc1ccc(O)cc1)N1CCOCC1 | -0.167

Compound | activity change, negative = inhibition [%]
C[C@@H]1CCN=C(N)S1 | -5.72
C[C@@H](CCc1ccc(O)cc1)NCCc1ccc(O)c(O)c1 | -7.1
CN(C)C/C=C(\c1ccc(Br)cc1)c1cccnc1 | -2.12
CC(N)=NCCCC[C@H](N)C(=O)O | -0.999
C[C@@H](/C=C\c1cccc(Oc2ccc(F)cc2)c1)N(O)C(N)=O | 2.73
NCCNS(=O)(=O)c1cccc2cnccc12 | -2.12
NC[C@](O)(CS(=O)(=O)O)c1ccc(Cl)cc1 | 0.759
C[C@H](N=C(NC#N)Nc1ccncc1)C(C)(C)C | -0.809
N#CC(=C(/N)Sc1ccccc1N)/C(C#N)=C(/N)Sc1ccccc1N | -2.24
CCCCCCCCCCCCCCCC(=O)O[C@H](CC(=O)O)C[N+](C)(C)C | -0.515
Cc1cccc(C)c1NC(=O)C[N+](C)(C)C | 2.66
O=C(O)[C@H]1CN(CCCP(=O)(O)O)CCN1 | -1.78
C[C@@](N)(C(=O)O)c1ccc(C(=O)O)cc1 | 5.27
C[C@@H]1C[C@@H]2[C@H]3CCC4=CC(=O)C=C[C@]4(C)[C@]3(F)[C@@H](O)C[C@@]2(C)[C@@]1(O)C(=O)CO | 4.41
NS(=O)(=O)c1cc2c(cc1Cl)N[C@@H]([C@@H]1C[C@@H]3C=C[C@H]1C3)NS2(=O)=O | -2.77
COC(=O)c1c(-c2cc(OC)c(OC)c(OC)c2)c2ccnc(OCc3ncccn3)c2c(=O)n1Cc1ccnc(C)c1 | -2.33
Cn1cnc2c(NC3CCCC3)ncnc21 | 0.252
O=C1CC[C@H](N2C(=O)c3ccccc3C2=O)C(=O)N1 | 3.72
Nc1c(S(=O)(=O)O)cc(Nc2ccc(Nc3nc(Cl)nc(Nc4ccc(S(=O)(=O)O)cc4)n3)c(S(=O)(=O)O)c2)c2c1C(=O)c1ccccc1C2=O | -1.51
COc1cccc(OC)c1OCCNC[C@@H]1COc2ccccc2O1 | -3.12

From PubChem BioAssay (NCATS)
